# Assay results: the supplement of paper PMC10477191
# ± gives the standard deviation of the averaged measurements.
# Test system: Drosophila virilis antennal basiconic sensillum AB1
# Assay: odor-evoked OSN spike response (post minus pre-stimulus); higher = stronger neuronal excitation
# Details: odor dilution: 10^-4
# Method: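 Single sensillum recordings from antennal basiconic sensilla of D. virilis. A 500 ms pulse of odorant (10^-4 in mineral oil or DMSO) was delivered; the response is the change in spike frequency between the 1 s pre- and post-stimulus windows (spikes/s).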
row,Compound,odor-evoked OSN spike response [spikes/s]
1,CC(C)=O [acetone],73.5 ± 24
